Assay outcomes: PubChem, National Center for Advancing Translational Sciences (NCATS)
The list is not random: actives were taken first. Their share in the collection is about 7.2%.
LASV entry inh = Lassa virus entry inhibition; Lassa virus pseudotype entry inhibition, cell reporter; Potency, µM (highest dose often 37.9 µM), for inactives: top-dose activity change, negative = inhibition, actives largely listed as inhibitors; 300,000 tested, 1.2% active; calls by dose curve; tested in HEK293 cells; also: nearly all actives have a fitted effect of over 50% in size
Sm TGR inh = blocks Schistosoma mansoni thioredoxin glutathione reductase. Potency, µM (highest dose often 114 µM), for inactives: at the top dose activity change, negative = inhibition, actives largely listed as inhibitors. 360,000 tested, 3% active. purified TGR, DTNB reduction, TNB absorbance 405 nm. Q962Y6; also: nearly all actives have a fitted effect of over 60% in size
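Kinetic colorimetric format: TGR-catalysed, NADPH-driven DTNB reduction monitored via TNB absorbance. Enzyme dispensed at 20 nM; compound exposure 15 min at room temperature before reaction start.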
HCV inhibitor = inhibitors of hepatitis C virus infection | 340,000 tested, 3.4% active | Huh7.5.1 HCVcc-Cre infection, luciferase reporter, 44 h | Potency, µM (top dose mostly 41.8 µM), inactives show at the highest dose activity change, negative = inhibition, usual class: inhibitors
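A cell-based infection assay in which seeded cells (1,000 per well) receive test compound after 4 h, are inoculated with HCVcc-Cre at approximately 0.5 moi, and are incubated 44 h before luminescence detection.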
RE007 growth inh = less growth of the S. pombe RE007 Vpr strain. S. pombe RE007 Vpr strain, BacTiter-Glo ATP luminescence, 24 h. 360,000 tested, 0.21% active. AID 651644. Potency, µM (series often up to 92.2 µM), without a hit: at the top dose activity change, negative = less growth, hits mostly inhibitors; active = well fitted falling curve with a large enough effect; inconclusive = small, poorly fitted or top-dose-only effect; inactive = no such curve, though single readings can be large or run the other way; also: nearly all actives have a fitted effect of over 50% in size
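Fission yeast RE007 carrying one integrated HIV-1 vpr copy, seeded at OD 0.01 in PMG+AL medium with 23 nL pinned compound. Grown 24 h at 30 degrees; viability read by BacTiter-Glo luminescence after 5 min.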
MARV entry inh = Marburg virus entry inhibition; Marburg virus pseudotyped entry inhibition, cell reporter; Potency, µM (titrated, usually from 37.8 µM), for inactives: at the highest dose activity change, negative = inhibition, most hits filed as inhibitors; 300,000 tested, 1.8% active; calls by dose curve; tested in HEK293 cells
FMDV inh = blocks foot and mouth disease virus | 410,000 tested, 1.2% active | AID 1159524 | Potency, µM (series often up to 57.9 µM), inactives show at the top dose activity change, negative = inhibition, most hits filed as inhibitors | FMDV antiviral cell-based qHTS; calls by dose curve; tested in HEK293T cells; also: read-out not given here; nearly all actives have a fitted effect of over 45% in size
Numbers without * were called inactive; ? = inconclusive; / = not tested or not shown; [ ] = remark or other dose. Unless noted, calls follow the shape of the dose curve; as a rule, active = well fitted curve in the direction sought with a large enough effect; inconclusive = small, poorly fitted or top-dose-only effect, or another doubt; inactive = no such curve, though single readings can be large; an effect the other way counts as inactive or inconclusive. % is scaled to controls: 0 for no effect and ±100 for the full control effect; potency is read from the fitted curve at half-maximal effect.

SMILES	LASV entry inh	Sm TGR inh	HCV inhibitor	RE007 growth inh	MARV entry inh	FMDV inh
CCOC(=O)CC1=C(C(=O)OCC)[C@H](c2ccc(OC)c(OC)c2)C(C#N)=C(N)O1	/	/	/	/	0.9%	/
COc1ccc(Nc2nc(N3CCCC3)nc3ccccc23)c(OC)c1	16.4µM*	-3.7%	3.16µM*	8.6%	?	/
Cc1ccc(-n2nnnc2-c2cnn(-c3cccc(F)c3)c2C(F)(F)F)cc1	?	-28.9%	?	-18.1%	?	?
COc1ccc(C=C2C(=O)NC(=S)NC2=O)cc1	16.2%	/	25.7%	4.2%	20.6%	?
COc1ccc(Cn2c(CNC(=O)Cc3ccc(OC)c(OC)c3)nc3cccnc32)cc1	-28.5%[46.1 µM]	1.1%	/	/	/	1.1%
O=C(c1cnn2cccnc12)N1CCOc2ccc(C(O)C(c3ccccc3)c3ccccc3)cc2C1 (configuration not stated)	/	/	/	/	/	-6.1%
CCCOc1ccc(C(=O)Nc2ccc(Cl)cn2)cc1	17.8µM*	6.2%	-24.6%	-0.5%	6.31µM*	?
CCN(CCNC(=O)C1CCN(Cc2nc(-c3cccc(Cl)c3)oc2C)CC1)c1ccccc1	?	5.7%	?	11.2%	?	39.8µM*
CC(C)(C)C1CCc2c(sc3nc(-c4cc5cc(Br)ccc5oc4=O)[nH]c(=O)c23)C1 (configuration not stated)	24.8%[46.1 µM]	-0.4%	/	/	/	-5.6%
O=C(NCc1ccccc1)[C@@H]1C[C@H]1[C@@H](NP(=O)(c1ccccc1)c1ccccc1)c1ccccc1	1.84µM*	-20.0%	28.9%	0.1%	?	26.7%
CSc1nc2sc3c(c2c(=O)n1C)CCC3	/	-24.6%	?	-5.6%	/	10.1%
CSc1ccc(C(=O)N2CCc3c(cnc(C)c3CNC(=O)c3cncs3)C2)cc1	/	/	/	/	/	10.9%
CC(C)(C)CN1CCNC(=O)C1CC(=O)NCCc1ccccc1F (configuration not stated)	0.3%[46.1 µM]	50.1µM*	-6.9%	-3.0%	-1.8%[46.1 µM]	-6.6%
Cc1ccc(N2C(=O)NC(=O)/C(=C/c3cnn(-c4ccc(C)cc4)c3)C2=O)cc1	16.6%	-24.0%	-3.7%	-1.0%	?	?
COc1cc2c(cc1OC)C(C)N(C(=O)c1cc3c(s1)-c1ccccc1OC3)CC2 (configuration not stated)	-9.0%	-11.7%	11.2µM*	11.9%	1.0%	?
COc1ccccc1C(=O)NCC(=O)N/N=C/c1cc(Br)ccc1OC(=O)/C=C\c1ccco1	10.4%	-19.9%	?	12.6%	1.9%	-16.7%
COCCNC(=O)c1cn(C2CCN(C3CCCC3)CC2)nn1	/	/	/	/	/	-2.4%
O=C1N(c2ccccc2C(F)(F)F)OC1(Cc1ccccc1)c1ccccc1 (configuration not stated)	/	2.3%	-6.8%	-8.6%	/	-29.1%
Cc1nnc(SCc2c(Cl)cccc2Cl)n(N)c1=O	1.2%[46.1 µM]	3.9%	-9.2%	8.1%	-0.1%[46.1 µM]	-15.3%
CN(C)c1ccc(CC(=O)c2nc3ccccc3s2)cc1	2.7%	39.8µM*	7.7%	-11.6%	3.1%	-9.9%
Cc1noc(C)c1C(=O)N1CCC[C@@]2(CCN(c3ncccn3)C2)C1	/	/	/	/	/	-8.2%
Cc1ccc(C(C)C)c(OCCNCc2ccccc2)c1	/	-31.9%	-4.3%	-3.6%	/	?
COc1ccc(CN(C)CC(=O)Nc2cc3oc4ccccc4c3cc2OC)c(OC)c1	-0.7%	3.5%	?	-6.7%	?	-5.0%
COc1ccc(N2CCN(C(c3cccc(OC)c3OC)c3nnnn3C3CCCC3)CC2)cc1 (configuration not stated)	2.82µM*	-16.2%	?	26.2%	?	-18.0%
CCOC(=O)C1CCCN(C(=O)CCc2nnc(-c3ccc(C(C)=O)s3)o2)C1 (configuration not stated)	/	15.8µM*	12.4%	-11.1%	/	18.4%
SMILES	LASV entry inh	Sm TGR inh	HCV inhibitor	RE007 growth inh	MARV entry inh	FMDV inh
Cc1cc(C(=O)CSc2ncnc3ccccc23)c(C)n1C1CC1	-1.5%	-12.9%	10µM*	-12.1%	10.3%	-29.9%
CC(C)(C)c1ccc(OCc2ccc(C(=O)N3CCOCC3)o2)cc1	7.94µM*	0.0%	?	9.8%	?	-21.9%
O=C(CCc1nc2ccccc2c(=O)[nH]1)N1CCN(c2ccccc2Cl)CC1	/	/	11.2µM*	7.4%	/	?
Cc1ccc(-n2nnnc2-c2cnc(N3CCCC3)nc2C(F)(F)F)cc1	?	-0.1%	11.2µM*	-3.0%	-12.0%	?
CC(=O)Nc1ccc(Sc2ccc([N+](=O)[O-])o2)cc1	?	/	?	?	?	35.5µM*
Cc1ccc(C2C3CSCC=C3C(C#N)=C(N)C2(C#N)C#N)cc1 (configuration not stated)	0.0%	?	11.6%	-10.2%	?	/
CC(C)c1ccc(S(=O)(=O)c2nnn3c2nc(N2CCCCC2)c2sccc23)cc1	-1.1%[46.1 µM]	0.0%	/	/	/	9.5%
Cc1ccc(NC(=S)NC2CCN(Cc3ccccc3)CC2)cc1C	/	-4.3%	11.2µM*	4.6%	/	0.0%
CCCNC(=O)c1ccc(COc2ccc(Cl)cc2)o1	/	?	-16.8%	1.2%	/	-23.4%
Cc1cc([N+](=O)[O-])c2c(c1C)C1C=CCC1C(c1ccccn1)N2 (configuration not stated)	/	22.4µM*	/	/	/	/
Cc1cc(Cl)ccc1OCCCC(=O)NO	?	?	7.08µM*	28.7%	2.3%	-24.8%
Cc1ccc(SCC(=O)OCC(=O)N2CCN(C(=O)c3ccco3)CC2)c(C)c1	-1.6%	44.7µM*	13.6%	5.1%	13.8%	-5.8%
O=C1/C(=C/c2ccncc2)Oc2cc(OS(=O)(=O)c3ccccc3)ccc21	/	5.4%	?	13.6%	/	?
COc1cccc(C=NN(C)c2c([N+](=O)[O-])cc(C(F)(F)F)cc2[N+](=O)[O-])c1O	/	/	/	2.6%[18.4 µM]	/	-25.7%
C=CC[n+]1c(-c2ccc(OCC)cc2)csc1NNC(=O)Nc1ccccc1	?	-21.4%	7.08µM*	7.1%	-7.1%	/
C=CCOc1ccccc1C(=O)/C=C1/C(=O)Nc2ccccc21	/	-15.4%	-12.6%	-2.4%	/	39.8µM*
O=C(O)c1ccccc1-c1ccc(/C=c2\sc3nc4cc(Br)cnc4n3c2=O)o1	?	?	6.2%	-29.2%	-8.7%	-28.1%
